The source of these data is PubChem BioAssay (NCI).

This is part of a sample that, as a whole, favours compounds with a hit. Of some 83,000 tested, about 20% had one in any assay.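 Results are percent growth after 48 hours of single-concentration exposure. 100 means growth as in untreated cells, lower positive values show inhibition; negative values down to -100 show cell death.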 Unmarked numbers belong to inactive results. The source made the active and inactive calls.

The assay deals with NCI-H460 lung. The experiment in a line: NCI-60 one-dose screen, 48 h (100 = growth as untreated, 0 = no growth, -100 = all killed). The settings on record: 10 µM unless noted. How it is done: Growth inhibition of the NCI-H460 human Non-Small Cell Lung tumor cell line is measured as a screen for anti-cancer activity. Cells are grown in 96 well plates and exposed to the test compound for 48 hours. Compounds are tested at a single concentration, which is 10^-5 M for most compounds. The reported endpoint is percent growth (GI% or GIPRCNT), where numbers from 0 - 100% represent growth inhibition, and numbers from -100% - 0 represent cell death. For example, a value of 40 represents 60% growth inhibition. A value of 0 means no net growth occurred over the course of the experiment. A value of -40 indicates 40% of cells at the beginning of the experiment died by the end of the experiment. A value of -100 means all cells are dead at the end of the experiment.
NCI-60 Human Tumor Cell Lines Screen was performed using the standard one-dose NCI protocol, which is described in more detail at https://dtp.cancer.gov/discovery_development/nci-60/default.htm.
Compounds with GIPRCNT values below 10 were considered active. Activity score was based on GIPRCNT using the following formula: […]
Score is 0 for GIPRCNT values of 100 or above, 50 for GIPRCNT values of 0, and 100 for GIPRCNT values of -100.
For `COc1ccc(Br)c2c1C(=O)CC2`, the growth is 110%.

Regarding `O=[N+]([O-])c1c(Cl)ncnc1Cl`, the growth is 93.2%.

Take `COc1cc(C(=O)O)c(O)c(C(C)(C)C)c1`: the growth was 105%.

Turning to `NNC(=O)CCCCl`, the growth is 111%.

Consider `CC(=O)Nc1ccc(O)c(C)c1`, for which the growth was 104%.

For `NCC(O)C(O)C(O)C(O)CO` (stereo not given), the growth was 102%.

Regarding `c1ccc(Oc2c3ccccc3nc3ccccc23)cc1`, the growth was 3.68% (active).

With `CC1(C)C2CCC1(C)C1(C2)OCCS1` (stereo not given), the growth is 106%.

For the compound `CCOc1ccncc1[N+](=O)[O-]`, the growth was 108%.

As for `CCC(=O)Oc1ccc2ccccc2c1`, the growth was 99.9%.

With `C#CCSc1nnnn1-c1ccccc1`, the growth is 95.4%.

As to `S=CN1CCCCC1`, the growth is 109%.

In the case of `CCNc1ccc2ccccc2c1N=Nc1ccc(N=Nc2ccccc2)cc1`, the growth is 84.7%.

On to `C=CCC(OC(C)=O)c1ccc(OC)c(OC)c1` (stereo not given), for which the growth was 106%.

For `c1ccc(-c2ccc3ccccc3c2)cc1`, the growth is 102%.

In the case of `CCN1CCCC(N2c3ccccc3Sc3ccccc32)C1` (stereo not given), the growth is 104%.

As to `CCOC(=O)c1c(C)[nH]c(C)c1C=O`, the growth is 99.8%.

Regarding `Clc1ccc(-c2noc(/C=C\c3ccccc3)n2)cc1`, the growth was 109%.

Regarding `Nc1cc(N)ncn1`, the growth was 107%.

For `COc1ccc2c(c1)Nc1ccccc1S2`, the growth is 109%.

Take `O=[N+]([O-])c1c(O)c(CNCCCO)cc(CNCCCO)c1O`: the growth was 119%.

As for `CCNCC(C)(C)O`, the growth was 113%.

As to `Nc1nc2nnc(-c3ccccc3)c(-c3ccccc3)n2n1`, the growth was 100%.

Turning to `O=C(c1cccc(C(=O)c2ccc3c4c(cccc24)C(=O)N(c2ccccc2)C3=O)c1)c1ccc2c3c(cccc13)C(=O)N(c1ccccc1)C2=O`, the growth is 104%.

With `Cc1cc(CC(=O)NCCO)n(CCO)c(=O)c1`, the growth was 103%.

With `C=CCC(O)C=C` (stereo not given), the growth was 107%.

In the case of `CN1CCN(C(=S)S)CC1`, the growth is 116%.

Turning to `NC(=S)N/N=C/c1ccc(Cl)cc1`, the growth was 106%.

Consider `C=C(C)COc1ccc(C(C)(C)C)cc1`, for which the growth was 104%.

Consider `CCN(Cc1ccc(Cl)c(Cl)c1)c1ccc2nc(N)nc(N)c2c1C`, for which the growth is -95.8% (active).

For the compound `CCCCOC(=O)c1ccccc1O`, the growth is 113%.

In the case of `c1cc(CNCCNCc2ccncc2)ccn1`, the growth is 116%.

For the compound `ClCc1cccc2c(CCl)cccc12`, the growth was 16.7%.

`Cc1cc(=O)n(Nc2ccccc2)c(O)c1C#N`: the growth is 105%.

For `C=C1CC2(OC1=O)C(=O)N(C)c1ccc(I)cc12` (stereo not given), the growth was -57% (active).

For the compound `CCOC(=O)CNC`, the growth is 106%.

Turning to `COc1cc2c(c(OC)c1OC)-c1ccc(SC)c(=O)cc1[C@@H](NC1OC(CO)C(O)C(O)C1O)CC2` (stereo not given in full), the growth was 3.13% (active).

As for `O=[N+]([O-])c1ccc2[nH]c(=S)n(/C=C(/c3ccc(Cl)cc3Cl)S(=O)(=O)Cc3ccc(Cl)cc3Cl)c2c1`, the growth is 108%.

Turning to `C=CCN1CCCC1=O`, the growth is 105%.

As to `O=C(O)CCCCCNC(=O)OCc1ccccc1`, the growth is 101%.
